In PubChem BioAssay:
Calls of active or inactive are those of the source.

Molecular target: Dihydroorotate dehydrogenase (quinone), mitochondrial (Plasmodium falciparum (isolate 3D7)) (UniProt Q08210)
Test: PfDHODH enzyme inhibitors, primary screen, biochemical, C-terminal His tag, absorbance 600 nm (AID 1175);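 note: recombinant parasite enzyme with a five histidine tag at its C terminus; test concentration not given here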
Conditions: DCIP absorbance 600 nm, higher = more signal, called active from +8 up or from −8 down

Dihydroorotate dehydrogenase (quinone), mitochondrial (Plasmodium falciparum (isolate 3D7)), sequence (Q08210 whole entry, looked up): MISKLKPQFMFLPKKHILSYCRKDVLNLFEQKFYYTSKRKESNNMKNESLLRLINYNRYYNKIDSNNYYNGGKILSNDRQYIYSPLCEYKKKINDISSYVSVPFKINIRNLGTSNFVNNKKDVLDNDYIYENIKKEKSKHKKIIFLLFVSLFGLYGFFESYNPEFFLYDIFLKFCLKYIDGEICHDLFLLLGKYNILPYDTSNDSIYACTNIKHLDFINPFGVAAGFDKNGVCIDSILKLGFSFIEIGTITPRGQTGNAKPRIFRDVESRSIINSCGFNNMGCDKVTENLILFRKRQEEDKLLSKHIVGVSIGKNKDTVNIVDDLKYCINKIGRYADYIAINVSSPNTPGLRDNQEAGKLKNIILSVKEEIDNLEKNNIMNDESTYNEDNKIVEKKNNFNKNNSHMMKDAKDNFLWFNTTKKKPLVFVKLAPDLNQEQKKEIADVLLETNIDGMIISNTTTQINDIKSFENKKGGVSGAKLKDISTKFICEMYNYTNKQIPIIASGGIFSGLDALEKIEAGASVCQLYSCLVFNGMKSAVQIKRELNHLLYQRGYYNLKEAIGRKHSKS

Composite z-score, inactive:
C=CC[C@@H]1C=C[C@H](ON=CC[C@@H]2C=C[C@H](OC(C)=O)[C@@H](COC(C)=O)O2)[C@@H](CO)O1 -0.84, CC(CCC(=O)OC[C@H]1O[C@H](C#Cc2ccccc2)C=C[C@@H]1Oc1ccc(C)cc1)=NO[C@H](C)c1cn([C@@H]2COC[C@H]2O)nn1 -2.12, COC(=O)[C@@H]1CC[C@H](C)[C@@H](c2ccc(C)cc2)N1C(=O)c1ccc(C=NOC[C@@H](O)[C@H]2O[C@@H]3OC(C)(C)O[C@@H]3[C@H]2O)cc1 -0.354, C=CC[C@@H]1C=C[C@H](Oc2ccc(C)cc2)[C@@H](COC(=O)NCc2cccc3ccccc23)O1 0.438, CCOC(=O)[C@H](CC(C)C)NC(=O)CCC1CC(OC(=O)NCc2ccc3c(c2)OCO3)CC2(CCCC(COC(=O)NCCC(C)C)O2)O1 (some centres undefined) 0.126, CCOC(=O)CCN1C(=O)[C@H]2[C@H]3[C@H](O)[C@H](O)CC(=NO[C@@H]4O[C@H](CO)[C@@H](O)[C@H](O)[C@H]4O)[C@@H]3CC[C@H]2C1=O -0.451, COC(=O)[C@H](C)NC(=O)CCC1CC(OC(=O)NCc2ccc3c(c2)OCO3)CC2(CCCC(COC(=O)NCCCN3CCCC3=O)O2)O1 (some centres undefined) 0.184, Cc1ccc(S(=O)(=O)N[C@@H]2COC(=O)CC=C[C@@H](C)[C@H](NS(=O)(=O)c3ccc(C)cc3)COC(=O)[C@H](C)NC(=O)CC=C[C@H]2C)cc1 0.576, CCOC(=O)[C@H](CC(C)C)NC(=O)CCC1CC(OC(=O)NCc2ccc3c(c2)OCO3)CC2(CCCC(COC(=O)NCCOC)O2)O1 (some centres undefined) -0.617
